Assay results taken from PubChem BioAssay AID1159580 (chemical genetic matrix, 2015).
The whole screen tested about 5,500 compounds, of which about 2,000 (36%) were called active. Roughly 18% stayed inconclusive and do not appear here. The list shows a part of the results. Values without a mark were called inactive. Rule as the data show it: active = normalized growth mostly below about 0.91 (no sharp cut-off); inconclusive = no clear call, values can overlap the other calls; inactive = mostly above about 0.92.

Test: chemical genetic growth profiling, strain panel (AID 1159580);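 also: tested at 20 µM; growth read once vehicle control cultures reached saturation at 30 °C; 1 = growth at the plate median or of vehicle wells; lower values mean less growth of the strain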
Conditions: S. cerevisiae deletion strains, growth OD

O=C(Nc1cc(Cl)ccc1O)c1ccccc1CSc1ccc(Cl)cc1 gave a normalized growth (locus YAR019C, strain CDC15, hits give low values) of 0.977, a normalized growth (locus YBL105C, strain PKC1, hits give low values) of 0.984 and a normalized growth (locus YBR135W, strain CKS1, hits give low values) of 0.985. It also gave a normalized growth (locus YBR136W, strain MEC1, hits give low values) of 0.98, a normalized growth (locus YBR160W, strain CDC28, hits give low values) of 0.979 and a normalized growth (locus YDL017W, strain CDC7, hits give low values) of 0.986. It also gave a normalized growth (locus YDL028C, strain MPS1, hits give low values) of 0.985, a normalized growth (locus YDL101C, strain DUN1, hits give low values) of 0.989 and a normalized growth (locus YDL108W, strain KIN28, hits give low values) of 0.981. It also gave a normalized growth (locus YDL132W, strain cdc53, hits give low values) of 0.988, a normalized growth (locus YDL214C, strain PRR2, hits give low values) of 0.823 and a normalized growth (locus YDR052C, strain DBF4, hits give low values) of 0.983. The normalized growth (locus YDR054C, strain cdc34, hits give low values) was 0.979, the normalized growth (locus YDR226W, strain ADK1, hits give low values) was 0.976 and the normalized growth (locus YDR477W, strain SNF1, hits give low values) was 0.8. For the same compound, the normalized growth (locus YER123W, strain YCK3, hits give low values) was 0.749, the normalized growth (locus YER133W, strain GLC7, hits give low values) was 0.839 and the normalized growth (locus YFL009W, strain cdc4, hits give low values) was 0.981. The normalized growth (locus YFL029C, strain CAK1, hits give low values) was 0.977, the normalized growth (locus YFR003C, strain YPI1, hits give low values) was 0.979 and the normalized growth (locus YFR019W, strain FAB1, hits give low values) was 0.753 (active). It also gave a normalized growth (locus YFR028C, strain CDC14, hits give low values) of 0.986, a normalized growth (locus YGR040W, strain KSS1, hits give low values) of 0.794 and a normalized growth (locus YGR052W, strain FMP48, hits give low values) of 0.685. For the same compound, the normalized growth (locus YGR092W, strain DBF2, hits give low values) was 0.571, the normalized growth (locus YHR030C, strain SLT2, hits give low values) was 0.29 (active) and the normalized growth (locus YHR079C, strain IRE1, hits give low values) was 0.683. For the same compound, the normalized growth (locus YHR082C, strain KSP1, hits give low values) was 0.652, the normalized growth (locus YHR205W, strain SCH9, hits give low values) was 0.785 and the normalized growth (locus YIL147C, strain SLN1, hits give low values) was 0.981. For the same compound, the normalized growth (locus YJL095W, strain BCK1, hits give low values) was 0.502, the normalized growth (locus YJL128C, strain PBS2, hits give low values) was 0.922 and the normalized growth (locus YJL157C, strain FAR1, hits give low values) was 0.783. It also gave a normalized growth (locus YJR016C, strain ILV3, hits give low values) of 0.987, a normalized growth (locus YJR066W, strain TOR1 (second series), hits give low values) of 0.765 and a normalized growth (locus YJR066W, strain TOR1, hits give low values) of 0.647. The normalized growth (locus YKL048C, strain ELM1, hits give low values) was 0.888, the normalized growth (locus YKL067W, strain YNK1, hits give low values) was 0.835 and the normalized growth (locus YKL101W, strain HSL1, hits give low values) was 0.633 (active). For the same compound, the normalized growth (locus YKL193C, strain SDS22, hits give low values) was 0.988, the normalized growth (locus YKL203C, strain TOR2, hits give low values) was 0.784 and the normalized growth (locus YLR113W, strain HOG1, hits give low values) was 0.52 (active). For the same compound, the normalized growth (locus YLR133W, strain CKI1, hits give low values) was 0.776, the normalized growth (locus YLR403W, strain SFP1, hits give low values) was 0.763 and the normalized growth (locus YML070W, strain DAK1, hits give low values) was 0.714. The normalized growth (locus YMR001C, strain CDC5, hits give low values) was 0.981, the normalized growth (locus YMR205C, strain PFK2 (second series), hits give low values) was 0.851 and the normalized growth (locus YMR277W, strain FCP1, hits give low values) was 0.983. For the same compound, the normalized growth (locus YNL006W, strain LST8, hits give low values) was 0.98, the normalized growth (locus YNL020C, strain ARK1, hits give low values) was 0.689 (active) and the normalized growth (locus YNL161W, strain CBK1, hits give low values) was 0.97. It also gave a normalized growth (locus YNL183C, strain NPR1, hits give low values) of 0.689, a normalized growth (locus YNL207W, strain RIO2, hits give low values) of 0.97 and a normalized growth (locus YNL222W, strain SSU72, hits give low values) of 0.983. For the same compound, the normalized growth (locus YNL307C, strain MCK1 (second series), hits give low values) was 0.565 (active), the normalized growth (locus YOL078W, strain AVO1, hits give low values) was 0.986 and the normalized growth (locus YOL136C, strain PFK27, hits give low values) was 0.753. The normalized growth (locus YOR061W, strain CKA2, hits give low values) was 0.603 (active), the normalized growth (locus YOR119C, strain RIO1, hits give low values) was 0.861 and the normalized growth (locus YOR231W, strain MKK1, hits give low values) was 0.699. The normalized growth (locus YOR329C, strain SCD5, hits give low values) was 0.975, the normalized growth (locus YPL031C, strain PHO85, hits give low values) was 0.738 and the normalized growth (locus YPL153C, strain RAD53, hits give low values) was 0.747. The normalized growth (locus YPL204W, strain HRR25, hits give low values) was 0.731, the normalized growth (locus YPL209C, strain IPL1, hits give low values) was 0.981 and the normalized growth (locus YPL256C, strain CLN2, hits give low values) was 0.551 (active). The normalized growth (locus YPR025C, strain CCL1, hits give low values) was 0.979, the normalized growth (locus YPR106W, strain ISR1, hits give low values) was 0.979 and the normalized growth (locus YPR111W, strain DBF20, hits give low values) was 0.954. For the same compound, the normalized growth (strain NNK1, hits give low values) was 0.961 and the normalized growth (strain TSCII, hits give low values) was 0.981.
